Compounds with a hit are over-represented: about 2.6% of the library has one in this group of screens.
Cruzain noTriton = cruzain (T. cruzi) inhibition without detergent; 200,000 compounds, 2.3% hits; P25779; purified cruzain, Z-FR-AMC fluorescence, no detergent; Potency, µM, usual class: inhibitors; further: nearly all actives have a fitted effect of over 40% in size
Target sequence (P25779 123-467 limits assumed): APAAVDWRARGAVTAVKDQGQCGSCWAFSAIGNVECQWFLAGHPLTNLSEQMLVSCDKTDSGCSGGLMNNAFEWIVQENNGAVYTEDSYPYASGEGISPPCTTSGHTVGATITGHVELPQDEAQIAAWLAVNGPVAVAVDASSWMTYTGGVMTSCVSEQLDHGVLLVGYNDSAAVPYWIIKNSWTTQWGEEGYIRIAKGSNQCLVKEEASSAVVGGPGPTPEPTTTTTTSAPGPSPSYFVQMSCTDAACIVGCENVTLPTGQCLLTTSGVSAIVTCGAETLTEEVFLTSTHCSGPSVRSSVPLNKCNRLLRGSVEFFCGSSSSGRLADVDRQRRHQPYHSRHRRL
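Detergent-free condition (0.00005% Triton X-100) in acetate buffer pH 5.5 with DTT. 1.5 nM enzyme and compound were pre-mixed 15 min, then 2 uM Z-FR-AMC substrate added; reaction progress from fluorescence change between first and third reads (60 s).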
Cruzain inh Det = inhibitors of Trypanosoma cruzi cruzain with detergent | 200,000 compounds, 0.43% hits | Potency, µM, usual class: inhibitors | P25779 | AID 1478 | purified cruzain, Z-FR-AMC fluorescence, 0.01% Triton; further: nearly all actives have a fitted effect of over 40% in size
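Compounds were screened in titration against cruzain (1.5 nM) with 0.01% Triton X-100 to counter colloidal aggregation. Activity was the AMC fluorescence increase over 60 s after adding 2 uM Z-FR-AMC at pH 5.5.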
Hits are given with their value; – = inactive; ? = inconclusive. The call rests on the fitted dose curve; in most records, active means well fitted curve in the direction sought with a large enough effect; inconclusive means small, poorly fitted or top-dose-only effect, or another doubt; inactive means no such curve, though single readings can be large; an effect the other way counts as inactive or inconclusive.

SMILES	Cruzain noTriton	Cruzain inh Det
C/C(=N\N=C(/N)SC1CC(=O)N(c2ccc(Cl)cc2)C1=O)c1cccs1 (stereo not given)	–	–
COc1ccc(/C=N/NC(=O)c2ccco2)cc1Cn1nc(C)cc1C	–	–
Cc1cc2ccccc2n1CCNC(=O)C1CCCCC1	–	–
O=c1[nH]nc(Cc2ccc(Cl)cc2)c2ccccc12	–	–
COC(=O)c1cc(OC)c(OC)cc1NC(=O)c1cccnc1	–	–
COc1ccc(C2c3c(ccc4ccccc34)Oc3ncn4nc(CO/N=C/c5ccccc5)nc4c32)cc1 (stereo not given)	3.2µM	–
COCCCNC(=O)C1CC(=O)OC1c1ccc(OC)c(OC)c1 (stereo not given)	–	–
CCCCn1nnnc1SCC(=O)NNC(=O)C1CCCCC1	–	–
Cc1ccccc1Cn1c2ccccc2c2cnn(CC(=O)NCCc3ccc(Cl)cc3)c(=O)c21	–	–
O=C1CN(C(=O)CSc2nnc(-c3ccccc3)n2Cc2ccc3c(c2)OCO3)c2ccccc2N1	13µM	28µM
Cn1c(SCC(N)=O)nc2c([nH]c3ccccc32)c1=O	–	–
Cc1cc(CN2CCN(c3ccc(F)cc3)CC2)cs1	–	–
COc1ccc(C2(C(=O)Nc3nncs3)CCCC2)cc1	–	–
COc1ccc(CNC(=O)C2(c3ccc(Cl)cc3)CC2)cc1	–	–
Cc1ccccc1N(C)S(=O)(=O)c1ccc2[nH]cc(C(=O)NCC3CCCO3)c(=O)c2c1 (stereo not given)	?	–
O=c1[nH]c2cc3c(cc2cc1CN(Cc1ccccc1)Cc1nnnn1Cc1ccco1)OCCO3	–	–
O=C(CSCc1c(Cl)cccc1Cl)Nc1nccs1	–	–
COc1ccc(-n2nnnc2SCC(=O)c2ccc3c(c2)OCCO3)c(OC)c1	?	–
O=C(Oc1ccc(N(Cc2cccs2)C2=NS(=O)(=O)c3ccccc32)cc1)c1ccco1	–	–
CC(=O)c1cccc(NC(=O)CCCN2C(=O)COc3ccc(C)cc32)c1	?	18µM
N#Cc1cc(-c2ccccc2)nc(Oc2ccccc2)n1	–	15.8µM
O=c1cc(CN2CCN(c3ccccc3)CC2)c2cc(O)c(-c3ccccc3)cc2o1	10µM	–
Cc1ccc(C)c(CN2C(=O)c3ccccc3S(=O)(=O)c3ccc(C(=O)N4CCN(c5ccccc5)CC4)cc32)c1	–	–
COc1ccc(Nc2c(-c3ccco3)nc3cccc(C)n23)cc1	–	–
COc1ccc(C2c3c(ccc4ccccc34)Oc3ncn4nc(-c5ccco5)nc4c32)cc1 (stereo not given)	?	–
SMILES	Cruzain noTriton	Cruzain inh Det
CCOc1ccccc1N(C(=O)CNC(=O)c1ccco1)C(C(=O)NC1CCCC1)c1cccnc1 (stereo not given)	–	–
Cc1cc(C)c2c(CN3CCN(Cc4ccc5c(c4)OCO5)CC3)cc(=O)oc2c1C	–	–
CCc1ccccc1NC(=O)c1sc2nc(C)cc(COC)c2c1N	–	–
Cc1c(O)c(CN2CCCC2)cc2c3c(c(=O)oc12)CCC3	?	–
CCC1(C)Cc2nc3[nH]c(=S)n(-c4ccc(C)cc4)c(=O)c3cc2CO1 (stereo not given)	20µM	–
Cc1ccc(C(=O)CSc2nc3cc(S(=O)(=O)N4CCOCC4)ccc3o2)cc1	–	–
Cc1ccc(C(=O)NCCNc2ccc([N+](=O)[O-])cc2C(F)(F)F)cc1	–	–
Cc1ccc2c(c1)-c1c(cnn1CC(=O)N1CCCN(Cc3ccccc3F)C1)CO2	?	–
O=C(Cn1c(=O)n(Cc2ccc(C(=O)NCc3ccc4c(c3)OCO4)cc2)c(=O)c2ccccc21)Nc1cccc(Cl)c1	3.98µM	–
CCOc1ccccc1C(=O)OCC(=O)Nc1ncc(C(F)(F)F)cc1Cl	–	–
CCS(=O)(=O)N1CCCC(C(=O)NC2CCCCC2C)C1 (stereo not given)	–	–
CS(=O)(=O)c1sc2nc(-c3cccs3)cc(-c3ccccc3)c2c1N	20µM	–
COc1ccc(/C=C/c2nc(-c3ccccc3O)n[nH]2)cc1	12.6µM	–
O=C(O)c1cnn2c(C(F)(F)F)cc(-c3ccco3)nc12	–	–
CC1CCN(C(C(=O)Nc2ccc(C(C)C)cc2)c2ccc3c(c2)OCO3)CC1 (stereo not given)	–	–
COc1ccccc1N1CCN(C(=O)c2cc(C3CC3)on2)CC1	–	–
O=C(c1cc(C(=O)NCc2ccccc2)c(=O)n(Cc2ccccc2)c1)c1cc(Cl)ccc1O	?	–
CCCC(=O)Nc1nc(C)c(-c2csc(Nc3cc(OC)ccc3OC)n2)s1	–	–
Cc1ccc2c(CC(=O)Nc3ccc(N4CCN(C)CC4)cc3C)coc2c1	25.1µM	–
Cc1ccc(OCCCN(C)C)c(Br)c1	–	–
CC1Cc2ccccc2N1Cc1cc(=O)n2ccsc2n1 (stereo not given)	?	–
Cc1cccc(N2CC(C(=O)Nc3nnc(SCC(=O)Nc4nccs4)s3)CC2=O)c1 (stereo not given)	6.31µM	–
CN(Cc1ccccc1)c1nc2c(c(=O)[nH]c(=O)n2C)n1CCCSc1ncccn1	–	–
O=C(NCCC1=CCCCC1)C1CCN(S(=O)(=O)c2cccc3nsnc23)CC1	25µM	–
CC(C)C(NS(=O)(=O)c1c(Cl)cccc1Cl)C(=O)OCC(=O)c1c[nH]c2ccccc12 (stereo not given)	31.6µM	–
SMILES	Cruzain noTriton	Cruzain inh Det
C=CCCC(=O)Nc1nc(C)c(-c2csc(Nc3cccc(OC)c3)n2)s1	15.8µM	–
NCc1ccc(-c2nc3ccccc3o2)cc1	13µM	–
CCCOc1ccc(C(=O)Nc2ccc(N3CCN(C(C)=O)CC3)cc2)cc1	?	–
CCCNC(=O)C1CNc2ccccc2O1 (stereo not given)	–	–
O=P1(O)Oc2c(c(-c3ccccc3)cc3ccc4ccccc4c23)-c2c(-c3ccccc3)cc3ccc4ccccc4c3c2O1	–	25.1µM
CNc1nc(NC)nc(-n2c(C(F)(F)F)nc3ccccc32)n1	–	–
CCOc1ccc(N=C2NC(=O)S/C2=C\c2ccc(Cl)cc2)cc1	3.98µM	–
CCOC(=O)C(Nc1ccc2ccccc2c1)C(=O)OCC	–	–
Cc1ccc(N2C(=O)CS(=O)(=O)C23C(=O)N(Cc2ccc(Cl)cc2)c2ccccc23)cc1C (stereo not given)	13µM	–
COc1ccc(CN(C2CCCC2)S(=O)(=O)c2ccc(-n3cnnn3)cc2)cc1	–	–
COc1cccc(C(=O)Nc2c(C(=O)Nc3ccc(F)cc3)oc3ccccc23)c1OC	–	–
COc1cc(Cl)c(S(=O)(=O)NCCN2CCOCC2)cc1Cl	–	–
Cc1ccc(CNc2nc3nc(C)c(Cl)c(C)n3n2)cc1	–	–
C/C(=N/NC(=O)c1ccc(Cl)s1)c1ccc(NC(=O)COc2ccc(Cl)cc2)cc1	20µM	–
COc1ccc(CC(=O)Nc2ccc(-c3noc(-c4ccc(Cl)cc4)n3)cc2)cc1	4µM	–
Cc1ccc(SCC(=O)Nc2ccc(N3CCN(C)CC3)c(F)c2)cc1	–	–
NC(=O)c1c(NC(=O)CSc2nc3c(c(C(F)(F)F)n2)CCc2ccccc2-3)sc2c1CCCC2	?	–
CN1CSC(=S)N(C)C1	–	–
COc1cccc(/C=N/N2C(=O)CSC2=S)c1O	–	?
CC1=C(C(=O)OC(C)C)C(c2c[nH]c3ccccc23)n2ncnc2N1 (stereo not given)	–	–
Cc1cc(NC(=O)CSc2nnc(Nc3ccccc3)s2)no1	15.8µM	–
